The entries come from a sample that favours hits as a whole.
Pf Dd2 inh: inhibitors of Plasmodium falciparum Dd2 growth. P. falciparum Dd2 growth, SYBR Green, 72 h. Potency, µM (series often up to 28.9 µM), inactives show at the highest dose activity, negative = inhibition, hits mostly inhibitors. 120,000 tested, 4.3% active. AID 1347417; active = well fitted inhibition curve with a large enough effect;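 also: plate controls were DMSO vehicle for no effect and reference drug for full effect; nearly all actives have a fitted effect of over 65% in size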
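Infected erythrocytes (Dd2, 0.3% parasitemia, 2.5% hematocrit final) are added to compound in RPMI-1640/Albumax II medium, grown 72 h at 37C in low oxygen, then lysed with saponin/Triton-X containing SYBR Green and read by fluorescence.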
An asterisk follows results filed as active; i = inactive; [ ] = dose if it differs, or a comment. Potency is read from the fitted curve at half-maximal effect.

SMILES | Pf Dd2 inh
O=C(NCC(c1cccnc1)N1CCOCC1)C(=O)Nc1cccc(Cl)c1 (stereo not given) | -15%
COCc1nc(C2CC(=O)N(C3CCCCC3)C2)no1 (stereo not given) | 13%
Cc1ccc(Nc2sc(C(=O)c3ccccc3)c(N)c2S(=O)(=O)c2ccccc2)c(C)c1 | 10µM*
Cc1cnc(NC(=O)c2ccc3c(c2)OCCN(C2CCC2)C3)s1 | i
CC(C)c1nc(CCN(C)C(=O)c2cn(CCC3CCCCN3)nn2)no1 (stereo not given) | -2%
O=C1CCC2(CCN1)CCN(C(=O)C1CCC1)CC2 | 2%
Cc1ccc(CN2C(=O)COC[C@H]2C(=O)NCc2ccco2)cc1 | 49%
Cc1nc(C2CCCC2)cc([C@H]2CN3CC[C@H]2C[C@@H]3CNC(=O)CCCC(=O)O)n1 | i
COc1ccc(CN(Cc2ccco2)c2cnc(S(C)(=O)=O)nc2C(=O)Nc2ccc(C)cc2C)cc1 | -1%
Cc1nn(C)c(C)c1CCNC(=O)CCC[C@@H]1[C@H]2CCCN3CCC[C@@H](CN1Cc1ccccc1)[C@@H]23 | i
O=C(NC1CCCN(c2cc(-c3ccc(F)cc3)[nH]n2)C1)c1cc(Cl)ccc1F (stereo not given) | -6%
CCOC(=O)c1cc(-c2ccc(C)cc2)n(CC(=O)Nc2cccc(C(C)=O)c2)c1C | i
Cc1ccc(C2=NC3(CCN(C(=O)c4ccc5c(c4)OCO5)CC3)ON2)cc1 | i
Fc1ccccc1CN1CCNc2cc(Nc3ccccc3)ncc2C1 | -28%[44.1 µM]
O=C1NCCCCCN(C(=O)C2CCC2)[C@H]2CCCC[C@@H]12 | 25%
O=C(O)CCc1nc(C2CCOCC2)n[nH]1 | -17%
COC(=O)CN1C(=O)[C@@H]2C[C@@H](O)CN2C2(CN(C3CCN(C(C)=O)CC3)C2)C1=O | -14%[44.1 µM]
CCOc1ccccc1CNC(=O)c1cc2cn(C(C)C)cc2s1 | -12%
Nc1cccc(-c2cn(C[C@H]3CC4CCN3C[C@@H]4C(=O)Nc3ccccc3)nn2)c1 (stereo not given in full) | 7.9µM*
Cc1cc(C)cc(NC(=O)CN2C(=O)CN=C(c3ccccc3)c3cc(Cl)ccc32)c1 | -18%
CCOCCn1nc(C)cc1C(=O)N1CCC2(CC(=O)NC2=O)C1 (stereo not given) | 5%
O=C1CCN(C(=O)[C@@H]2CCCN2S(=O)(=O)c2ccc3c(c2)CCC3)CCCCCCN1 | i
COCCOC1CCN(C(=O)Nc2cccc(C)c2)CC1 | 35%
C#C[C@H]1CN2CC[C@H]1C[C@@H]2CNS(=O)(=O)c1ccc(Cl)cc1 | 5µM*
CCOC(=O)c1c(NC(=O)CSc2cn(CCNC(=O)c3ccc(OCC)cc3)c3ccccc23)sc2c1CCC2 | i
SMILES | Pf Dd2 inh
CCOC(=O)N1CCC(N2CCCC(CCC(=O)Nc3ccc(OC)c(Cl)c3)C2)CC1 (stereo not given) | 0%
COc1ccccc1CC(=O)N1CCCc2ncc(C(=O)N3CCCC[C@@H]3c3ccccc3)cc21 | 11µM*
O=C(c1ccc2c(c1)OCO2)N1CCC2(CC1)N=C(c1ccc(Cl)cc1)NO2 | 7.9µM*
COCCNC(=O)C1CC(c2ccccc2)CN(C(=O)c2ccccc2)C1 (stereo not given) | -8%
COc1ccccc1-c1[nH]nc2ncc(-c3ccccc3C)nc12 | 13µM*
O=C([C@@H]1C[C@@H](O)[C@H](O)[C@@H]2NC(=S)N(c3ccc4c(c3)OCO4)[C@@H]21)N1CCOCC1 | -19%[44.1 µM]
COC[C@@H]1CN(C(=O)Cc2cccc(OC)c2)C[C@H]1c1ccncc1 | 4%
Cc1ccccc1OCc1nc(C2CN(C(=O)Cc3cccc(F)c3)C2)no1 | -28%
C=C[C@H]1CN2CC[C@H]1C[C@@H]2CNC(=O)Nc1ccc(C(C)=O)cc1 | -31%[44.1 µM]
C=CCNC(=O)N1CC[C@H]2CC(=O)N(CCN3CCNC3=O)CC[C@H]2C1 | 20%[44.1 µM]
CC(C)c1nncn1C1CCN(S(=O)(=O)c2ccc(F)cc2F)CC1 | -7%
O=C([C@@H]1C[C@H](F)CN1S(=O)(=O)c1ccccc1F)N1CCc2ccccc2C1 | -8%
Cc1ccc(C)c(C(=O)N2CCC3(CC2)N=C(c2ccccc2)NO3)c1 | i
CC1CCC2(CC1)OCC(C(=O)NCc1ccco1)N2C(=O)c1ccccc1F (stereo not given) | 4%
COC(=O)c1cc(NC(=O)c2cc3sccc3n2Cc2ccc(Cl)cc2)cc(C(=O)OC)c1 | 11µM*
O=C(NCc1ccccc1)c1ccc2nccn2c1 | -13%[44.1 µM]
CCNC(=O)CCc1c(C)nn(-c2ccc(F)cc2)c1Oc1ccc(F)cc1F | i
Cc1ccccc1Nc1nn2c(=O)c3ccc(C(=O)NCC(C)c4ccccc4)cc3nc2s1 (stereo not given) | 13µM*
COc1ccc(C(=O)N2CCOCC(O)(CN3CCCC3)C2)c(OC)c1 (stereo not given) | 10%
COc1ccc(OC)c(C2NC(=O)NC(C)=C2C(=O)Nc2cc(C)cc(C)c2)c1 (stereo not given) | 8%
O=C(N[C@@H]1C[C@H](Cn2cc(C3CC3)nn2)[C@@H](O)[C@H]1O)c1ccc2c(c1)OCO2 | i
